In general, AC50 refers to the midpoint of the concentration-response curve, whichever way the signal moves.

“And” between values parts separate entries of the source, which are not always exact repeats. Equal values may be shown once. Among all 16,000 compounds or so, about 2,600 (16%) were called active. About 20% were inconclusive and are not listed. Calls follow the shape of the dose curve; as a rule, active = well fitted curve in the direction sought with a large enough effect; inconclusive = small, poorly fitted or top-dose-only effect, or effect the other way; inactive = no such curve, though single readings can be large or run the other way. The list is a sample of the results. More than one record can exist for a structure, and the calls need not agree.
% is scaled to controls: 0 for no effect and ±100 for the full control effect.

The test deals with Cytochrome P450 2D6 (Homo sapiens) (UniProt P10635). The test is described as follows: Cytochrome panel assay with activity outcomes. The conditions noted are these: recombinant CYP, pro-luciferin dealkylation, luminescence, p450-cyp2d6; series mostly up to 57.1 µM.
Cytochrome P450 2D6 (Homo sapiens), sequence (P10635 whole entry, looked up): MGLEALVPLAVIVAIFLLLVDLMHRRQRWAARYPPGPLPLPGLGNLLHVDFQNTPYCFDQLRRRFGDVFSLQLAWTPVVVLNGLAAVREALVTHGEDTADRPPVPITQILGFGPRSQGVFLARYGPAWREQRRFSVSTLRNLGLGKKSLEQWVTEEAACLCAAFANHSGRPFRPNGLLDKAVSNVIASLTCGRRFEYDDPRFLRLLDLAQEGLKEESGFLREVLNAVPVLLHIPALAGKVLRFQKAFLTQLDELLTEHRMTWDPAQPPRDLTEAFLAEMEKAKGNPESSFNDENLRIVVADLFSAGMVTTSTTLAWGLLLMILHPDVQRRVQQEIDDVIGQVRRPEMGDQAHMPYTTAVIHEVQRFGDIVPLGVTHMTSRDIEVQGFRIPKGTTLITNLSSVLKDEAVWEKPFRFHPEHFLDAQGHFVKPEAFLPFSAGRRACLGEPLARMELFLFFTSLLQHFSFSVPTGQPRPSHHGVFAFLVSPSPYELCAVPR
As to `COc1ccc(NC(=O)COC(=O)Cn2c(C)nc3ccccc32)cc1OC`, the AC50 result was “inactive”. The same measure, in the same setting: as for `CC(=O)c1c(N=CN(C)C)nc(C)nc1-c1ccccc1`, the entry is “inactive”; as for `N#Cc1c(N2CCN(C(=O)c3ccccc3Cl)CC2)nc(-c2ccccc2)c2c1CCCC2`, “inactive”.

For the compound `CC(CO)(CO)N=Cc1cc(I)cc(I)c1O`, the activity, negative = inhibition was 3.56% [at 11.4 µM] (inactive). On to `Cc1ccc(CSc2nnc(C(F)(F)F)n2Cc2ccc(F)cc2)cc1`, for which the AC50 entry was “inactive”.

Consider `CN(C)CC[C@@H](c1ccccc1)c1ccccn1`, for which the AC50 entry is “inactive”. Consider `O=C(CN(Cc1ccco1)C(=O)c1cccc(Cl)c1)Nc1c(Cl)cc(Cl)cc1Cl`, for which the AC50 is 7080 nM (active). `C#CCCCO/N=C1/C[C@@H](O)[C@@H](O)[C@@H]2[C@H]3C(=O)N(c4ccc(F)cc4F)C(=O)[C@@H]3CC[C@H]12`: the activity, negative = inhibition was -3.2% [at 11.4 µM] (inactive).

With `COc1ccc(NC(=S)Nc2ncccc2C)c(OC)c1`, the AC50 entry was “inactive”. Consider `C[C@@]12C=CC(=O)C=C1CC[C@@H]1[C@@H]2[C@H](O)C[C@]2(C)[C@@H]1CC[C@]2(O)C(=O)CO`, for which the activity, negative = inhibition was -2.91% [at 25.6 µM] (inactive).

With `O=C(O)c1ccccc1-c1ccc(/C=c2\sc3nc4cc(Br)cnc4n3c2=O)o1`, the AC50 entry is “inactive”. Turning to `COc1ccc2[nH]cc(CCNc3ncncc3-c3cccc(NS(C)(=O)=O)c3)c2c1`, the AC50 was 3160 nM (active). On the same count and under the same terms, next, `CCCCN1C(=O)NC(NC(=O)c2ccco2)(C(F)(F)F)C1=O` (configuration not stated): “inactive”; `Cc1ccc(-c2csc(N3CCC(NS(=O)(=O)c4ccc5c(c4)OCCO5)CC3)n2)cc1`: “inactive”. Same read-out and setting: as for `C[C@@H](C(=O)O)[C@@H]1C[C@@]1(C)[C@@H](NC(=O)OCc1ccccc1)c1ccccc1`, the entry is “inactive”. On the same count and under the same terms, next, `CC(=O)Nc1sc2c(c1C(N)=O)CCCC2`: “inactive”; `COc1cccc(Cn2c(=O)c(-c3cn(C)c4ccccc34)nc3cncnc32)c1`: “inactive”; `Cc1noc(C)c1CS(=O)(=O)c1ccc(Br)cc1`: “inactive”. Consider `CC(=O)C[C@H](c1ccc([N+](=O)[O-])cc1)c1c(O)c2ccccc2oc1=O`, for which the AC50 result was “inactive”. On the same count and under the same terms, next, `Cc1ccccc1-c1nccc(NCc2cccnc2)n1`: 20000 nM (active). Same read-out and setting: as for `COc1cccc(-c2cncnc2NCCc2c[nH]c3ccc(OC)cc23)c1`, the figure is 2510 nM (active). The same measure, in the same setting: as for `CC[C@H](C(=O)c1cccs1)C(O)(C(F)(F)F)C(F)(F)F`, the figure is 3160 nM (active). For the compound `NNC(=O)CCc1ccc2ccc3ccccc3c2c1`, the AC50 was 1580 nM (active). On the same count and under the same terms, as for `COC(=O)[C@@]1(Cc2ccc(F)cc2)[C@H]2c3cc(C(=O)N4CCCC4)n(CCc4ccc(OC)c(Br)c4)c3C[C@H]2CN1C(=O)c1ccccc1`, the entry is “inactive”.

As to `Cc1ccccc1C(=O)NC(=S)NCC(=O)c1ccccc1`, the AC50 result is “inactive”.

In the case of `CCN(CC(=O)O)CC(=O)O`, the activity, negative = inhibition is 9.63% [at 11.4 µM] (inactive). Take `COc1c(O)cc2c(c1O)[C@@H]1O[C@@H](CO)[C@@H](O)[C@@H](O)[C@@H]1OC2=O`: the AC50 result was “inactive”. As to `CCCCn1c(NCc2ccccc2NS(=O)(=O)c2ccc(C)cc2)nc2ccccc21`, the concentration at half-maximal activity (AC50) was 501 nM (active). For `C/C(CCN1CCCc2nc(C)c(C)cc21)=N\OC[C@@H](O)[C@@H]1O[C@@H]2OC(C)(C)O[C@@H]2[C@H]1O`, the activity, negative = inhibition was 1.91% [at 11.4 µM] (inactive). In the case of `CCN1C(=O)[C@@H]2[C@H]3C(=CC[C@@H]2C1=O)C1(OCCCO1)[C@H]1O[C@@H]1[C@H]3O`, the activity, negative = inhibition is -15.6% [at 11.4 µM] (inactive). Consider `CC(=O)NC(CCS(C)(=O)=O)C(=O)Nc1c(F)cccc1F` (configuration not stated), for which the AC50 entry is “inactive”. With `Cc1nn(C)c(Cl)c1NC(=O)OCc1ccc(Cl)cc1Cl`, the AC50 result is “inactive”. Turning to `Cc1ccc(S(N)(=O)=O)cc1NC(=O)/C=C/c1cccs1`, the AC50 was 14100 nM (active).

For the compound `CC(C)C[C@H](NC(=O)[C@@H]1O[C@H]1C(=O)O)C(=O)NCCCCN=C(N)N`, the AC50 entry was “inactive”.

For the compound `O=C(O)C=Cc1ccc(Cn2ccnc2)cc1`, the AC50 is 79.4 nM (active). With `COCCNC(=O)c1onc(CSc2ccccc2F)c1C(=O)O`, the AC50 entry was “inactive”. The same measure, in the same setting: next, `Cc1cc(N2CCN(c3nc4ccccc4s3)CC2)n2ncnc2n1`: “inactive”; `COC(=O)c1[nH]c2ccc(Br)cc2c1NC(=O)Oc1ccccc1`: “inactive”. For `Cc1cc(C)c(C)c(S(=O)(=O)ON2C(=O)c3ccccc3C2=O)c1C`, the AC50 entry is “inactive”.

For `OCCCSCCO`, the activity, negative = inhibition was -3.94% [at 11.4 µM] (inactive). For the compound `Cc1ccc(C)c2sc(NC(=O)c3ccc(N4CCCCC4)c([N+](=O)[O-])c3)nc12`, the AC50 entry is “inactive”.

As to `NS(=O)(=O)c1cc(Br)c(N=Nc2ccc(O)c3ncccc23)c(Br)c1`, the activity, negative = inhibition is -4.11% [at 11.4 µM] (inactive).

With `O=C(C[N+]1(c2ccccc2)CCOCC1)c1ccccc1`, the activity, negative = inhibition was -6.92% [at 11.4 µM] (inactive).

Take `CC(C)(O)c1cn(-c2nonc2N)nn1`: the AC50 entry was “inactive”. In the case of `O=C(NCCCn1ccnc1)Nc1ccc(Cl)cc1`, the AC50 is 1580 nM (active). For the compound `O=C1Nc2ccc([N+](=O)[O-])cc2C1(O)N1CCCCCC1` (configuration not stated), the AC50 result is “inactive”. As to `COc1ccc(-n2c(=O)c(C)nc3cnc(N4CCNCC4)nc32)cc1`, the AC50 entry is “inactive”. Regarding `CC(C)(C)NC(=O)COC(=O)c1cncc(Br)c1`, the AC50 entry is “inactive”. On the same count and under the same terms, as for `CCCCOc1ccccc1C1CC(=O)NC2=C1C(=O)CCC2` (configuration not stated), the entry is “inactive”.

In the case of `Cc1cc(NC(=O)C2CCCC2)n(-c2nc3ccccc3[nH]2)n1`, the AC50 entry was “inactive”. The same measure, in the same setting: as for `CC1(C)Cc2c(C#N)c(SCc3ccccc3)nc(N3CCOCC3)c2CO1`, the entry is “inactive”.

Consider `Cc1ccccc1/C=C\C1=NCCN1`, for which the AC50 was 25100 nM (active). The same measure, in the same setting: as for `NC(=S)Nc1cccc2cccnc12`, the entry is “inactive”. The same measure, in the same setting: next, `C/C(=N\NC(=O)c1ccc(Cl)cc1)c1ccc(Br)s1`: “inactive”.

Take `Nc1nc(-c2cccc([N+](=O)[O-])c2)cc(-c2cc(-c3cccc([N+](=O)[O-])c3)nc(N)n2)n1`: the activity, negative = inhibition is -5.72% [at 11.4 µM] (inactive). As for `CC1CCN(CCOc2cc(Cl)ccc2Cl)CC1`, the concentration at half-maximal activity (AC50) is 447 nM (active). Still for that read-out and setting: next, `CC(=O)Nc1ccc(N2CCCCC2)cc1`: “inactive”; `O=C(Cc1ccc2c(c1)CCCC2)Nc1ccccc1Br`: “inactive”. In the case of `COc1ccc(C(=O)NC2(C(F)(F)F)C(=O)Nc3c2c(=O)[nH]c(=O)n3CCc2ccc(OC)c(OC)c2)cc1` (configuration not stated), the AC50 entry was “inactive”. Regarding `C[C@@H](c1ccccc1)N1C(=O)[C@@H]2[C@H]3C(=CC[C@H]2C1=O)C(=O)[C@H]1O[C@H]1[C@H]3O`, the activity, negative = inhibition is 5.61% [at 11.4 µM] (inactive). With `O=C(O)c1ccccc1C(=O)NNc1ccc(F)cc1`, the AC50 result is “inactive”. Regarding `O=C(O)[C@@H]1[C@@H](C(=O)NCc2ccncc2)[C@@H]2C=C[C@@H]1O2`, the activity, negative = inhibition is -9.91% [at 11.4 µM] (inactive). Consider `Cc1nc2cnc(N(C)C)nc2n(C2CC2)c1=O`, for which the AC50 result was “inactive”. On the same count and under the same terms, next, `c1ccc(C(c2ccccc2)N2CCC3(CCNCC3)CC2)cc1`: “inactive”; `Oc1ccc([C@@H]2CNCCc3c2cc(O)c(O)c3Cl)cc1`: “inactive and 3.16 µM (active)”. The same measure, in the same setting: as for `COc1ccccc1Cn1nnc2c(=O)[nH]c(C3CCN(C(=O)c4ccc(C)cc4)CC3)nc21`, the entry is “inactive”; as for `COc1ccc(-n2cccc2C=O)cc1OC`, “inactive”; as for `c1cncc(-c2nc(N3CCNCC3)c3ccccc3n2)c1`, 7940 nM (active). Turning to `O=C(Nc1ccnc(-c2cccnc2)n1)c1cccc(Cl)c1Cl`, the AC50 is 2240 nM (active).

On to `COc1ccc2c(c1)N(C[C@@H](C)CN(C)C)c1ccccc1S2`, for which the AC50 is 63.1 nM (active). In the case of `CCCCCOC(=O)CSc1nnc(-c2ccccc2)c(=O)[nH]1`, the AC50 entry was “inactive”. On the same count and under the same terms, next, `CC1(C)S[C@@H]2[C@H](NC(=O)[C@H](C(=O)O)c3ccsc3)C(=O)N2[C@H]1C(=O)O`: “inactive”. Consider `Cc1ccc(C(=O)CNc2nc3c(c(=O)[nH]c(=O)n3C)n2Cc2ccccc2)cc1`, for which the AC50 result is “inactive”. For `O=C(CCN1CCc2ccccc2C1)Nc1ccc(F)cc1`, the AC50 is 2240 nM (active). Same read-out and setting: next, `O=C(CCC(=O)Nc1ccccc1)NNC(=O)c1cccs1`: “inactive”; `CN(C)S(=O)(=O)Oc1cccc(C(=O)Nc2ccc(Cl)c(Cl)c2)c1`: “inactive”; `COCCN1C(=O)c2ccccc2C(C(=O)Nc2ccc3c(c2)OCCO3)C1c1ccc(F)cc1` (configuration not stated): “inactive”. Still for that read-out and setting: next, `Cc1cccc(Nc2ccccc2C(=O)OCC(=O)N(C)C2CCS(=O)(=O)C2)c1C` (configuration not stated): “inactive”. On to `Cc1sc2ccccc2[n+]1CCC(C)S(=O)(=O)[O-]` (configuration not stated), for which the AC50 entry is “inactive”. The same measure, in the same setting: as for `COc1ccc(NC(=O)CC#N)cc1OC`, the entry is “inactive”; as for `O=C(NCCCN1CCc2ccccc2C1)Nc1ccc(Cl)cc1`, 3550 nM (active).

Consider `COC(=O)[C@H](C)NC(=O)C/C=C\[C@@H](C)[C@H]1C=C[C@H](O)[C@@H](CO)O1`, for which the activity, negative = inhibition is 3.59% [at 11.4 µM] (inactive). On to `O=C(N/C(=C\c1cccs1)C(=O)N1CCCCCC1)c1ccccc1`, for which the AC50 entry was “inactive”. As for `CCOC(=O)Cc1csc(NC(=O)c2ccc(Cl)nc2)n1`, the AC50 entry is “inactive”.

As for `CO/N=C\[C@@H](OC)[C@H](C)/C=C\CC(=O)OC`, the activity, negative = inhibition was 9.03% [at 11.4 µM] (inactive).

For `CCCCCCC1CC(C)(/C(C)=N/NC(N)=O)OC1=O` (configuration not stated), the AC50 result was “inactive”. As to `CCn1nnnc1SCC(=O)c1ccc2c(c1)OCCO2`, the AC50 entry was “inactive”. The same measure, in the same setting: next, `Cc1cc2nc(C)n(CCCN)c2cc1C`: “inactive”; `COc1ccccc1NC(=O)N1CCCC1C(=O)NCc1ccc2c(c1)OCO2` (configuration not stated): 14100 nM (active); `COc1ccc(C(=O)NC2CCN(C(=S)Nc3cccc(C)c3)CC2)cc1`: “inactive”.

With `O=C1CC(c2ccc(F)cc2)Cc2nc(NCC3CCCO3)ncc21` (configuration not stated), the AC50 entry was “inactive”. Still for that read-out and setting: next, `Cc1ccc2c(c1)NCC(C(=O)NC1CCCCC1)O2` (configuration not stated): “inactive”. Still for that read-out and setting: next, `Cc1cc(C)nc(Nc2n[nH]c(COc3cccc4ccccc34)n2)n1`: “inactive”; `COc1ccc(-c2nc(C#N)c(N3CCC(C(N)=O)CC3)o2)cc1OC`: “inactive”.

Consider `Cc1cc(C2C(C#N)=C(N)OC3=C2C(=O)CC(C)(C)C3)c(C)s1` (configuration not stated), for which the AC50 result is “inactive”. Consider `COc1ccc(S(=O)(=O)n2ccc(-c3cnc(-c4ccccc4)s3)n2)cc1`, for which the AC50 result is “inactive”. For the compound `CC(C)CNS(=O)(=O)c1cc(C(=O)N2CC(C)OC(C)C2)c(Cl)cc1Cl` (configuration not stated), the AC50 entry is “inactive”.

The record behind these values is PubChem BioAssay AID1851 (National Center for Advancing Translational Sciences (NCATS), 2009).
